# Data reported in PubChem BioAssay (EPA / NIEHS).
# Records with an inconclusive call do not appear. The source made the active and inactive calls. How the source made its calls: active means hit-call score of the fitted dose curve at least 0.9, where 1 is the maximum; inconclusive means response in the unintended direction; inactive means score below 0.9.
# Biological target: human CYP2A6, CYP2A6 (gene 1548) (UniProt P11509)
# Assay: NVS_ADME_hCYP2A6: NovaScreen (NVS) CYP450-related Enzyme Activity (ADME) Assay for human CYP2A6 (AID 2283099)
# Method: NVS_ADME_hCYP2A6 is a biochemical, single-readout assay that uses extracted gene-proteins from insect cells in a cell-free assay. Measurements were taken 0.5 hour after chemical dosing in a 96-well plate.NVS_ADME_hCYP2A6 is one of one assay component(s) measured or calculated from the NVS_ADME_hCYP2A6 assay. It is designed to make measurements of enzyme activity, a form of enzyme reporter, as detected with fluorescence intensity signals by Fluorescence technology.Data from the assay component NVS_ADME_hCYP2A6 was analyzed into 1 assay endpoint. This assay endpoint, NVS_ADME_hCYP2A6, was analyzed in the positive analysis fitting direction relative to Acetonitrile as the negative control and baseline of activity. Using a type of enzyme reporter, loss-of-signal activity can be used to understand changes in the enzymatic activity as they relate to the gene CYP2A6. Furthermore, this assay endpoint can be referred to as a primary readout, because this assay has produced multiple assay endpoints where this one serves a enzymatic activity function. To generalize the intended target to other relatable targets, this assay endpoint is annotated to the cyp intended target family, where the subfamily is xenobiotic metabolism.
# Binding assays used specific radioligands (tritiated, iodinated) with non-radioactive competitive displacement ligands in agonist or antagonist protocols (as indicated) and various reference compounds and inhibitors to titrate specific binding to receptors and transporters. Most enzyme assays (CYPs, kinases, phosphatases, proteases, HDACs) used recombinant protein and specific substrates (fluorescence mostly, some colorimetric and radioactive) and inhibitors, followed by a biochemical separation of substrate and product. All assays for the biochemical HTS were initially run in duplicate at a single concentration (10 uM for CYP450 assays and 25 uM for all others). Assay-chemical combinations meeting a pre-defined threshold (e.g., 30% inhibition and other criteria defined below) were then run in singleton concentration-response format with maximum concentration of 20 uM for CYPs and 50 uM for all others. Each assay was run with positive and negative controls, and concurrent controls on every plate. The follow-up (secondary) screen tested active chemical-pairs in concentration series, as well as a few additional assays not tested in the primary screen, some selected negative inactives, and several cases re-run in the concentration series for confirmatory purposes.
# human CYP2A6, CYP2A6 (gene 1548), sequence (P11509 whole entry, looked up): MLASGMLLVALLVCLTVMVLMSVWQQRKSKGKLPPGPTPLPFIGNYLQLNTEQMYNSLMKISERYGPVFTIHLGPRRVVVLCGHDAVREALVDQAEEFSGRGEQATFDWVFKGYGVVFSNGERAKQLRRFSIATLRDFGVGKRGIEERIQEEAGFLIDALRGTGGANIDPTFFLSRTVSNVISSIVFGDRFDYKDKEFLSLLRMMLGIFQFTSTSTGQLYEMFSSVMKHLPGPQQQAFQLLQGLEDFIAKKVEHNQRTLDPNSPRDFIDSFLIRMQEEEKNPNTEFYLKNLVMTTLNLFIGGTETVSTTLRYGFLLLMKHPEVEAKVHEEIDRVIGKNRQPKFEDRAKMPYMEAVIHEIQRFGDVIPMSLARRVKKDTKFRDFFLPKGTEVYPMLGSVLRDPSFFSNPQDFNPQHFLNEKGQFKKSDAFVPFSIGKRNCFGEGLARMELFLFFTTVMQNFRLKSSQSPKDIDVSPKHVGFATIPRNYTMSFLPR
SMILES,AC50,outcome
[Cl-].[Cl-].[Hg+2],14.8 µM (active),–
O=C(N[C@H](c1ccccc1)[C@@H]1CN2CCC1CC2)c1c(Cl)ccc(C(F)(F)F)c1Cl,–,inactive
Clc1ccccc1Cl,–,inactive
Nc1ccc(N=Nc2ccccc2)cc1,–,inactive
O=[N+]([O-])C(Br)(CO)CO,–,inactive
CC(C)(OOC(C)(C)c1ccccc1)c1ccccc1,–,inactive
CCCCCCCCn1sccc1=O,4.74 µM (active),–
Cc1cccc(N)c1N,–,inactive
Nc1ccc([N+](=O)[O-])cc1,8.46 µM (active),–
CCOC(=O)[C@]1(c2ccccc2)Oc2ccccc2[C@@H]1N,–,inactive
Cc1cc(N=Nc2ccccc2C)ccc1N,–,inactive
C[N+](C)(C)CC1CO1 (configuration not stated),–,inactive
